For part of these data: Results with a measured potency or affinity are listed apart. Calls of active or inactive are those of the source. No rule for the calls is given here.
Assay: blockers of polyQ-driven CASP3 activation – cell-based (AID 1583)
Conditions: polyglutamine-induced caspase-3 activation, cell assay; stronger effect = higher value; concentration not given here
With CC(C)(S)C(N)C(=O)O (centres undefined) the inhibition was 22.3%.
Molecule CC[C@H]1OC(=O)[C@H](C)[C@@H](O[C@H]2C[C@@](C)(OC)[C@@H](O)[C@H](C)O2)[C@H](C)[C@@H](O[C@@H]2O[C@H](C)C[C@H](N(C)C)[C@H]2O)[C@](C)(O)C[C@@H](C)CN(C)[C@H](C)[C@@H](O)[C@]1(C)O has an inhibition of 6.36%.
In the case of CC(Cc1ccc(O)c(O)c1)(NN)C(=O)O (centres undefined), the inhibition is reported as 4.01%.

Assay: yeast 75Q aggregation reduction – 75Q-TubU reporter (AID 1593)
Conditions: Yeast 75Q polyglutamine aggregation reporter
CC(C)(S)C(N)C(=O)O (centres undefined) gave a score of 1.79.
CC[C@H]1OC(=O)[C@H](C)[C@@H](O[C@H]2C[C@@](C)(OC)[C@@H](O)[C@H](C)O2)[C@H](C)[C@@H](O[C@@H]2O[C@H](C)C[C@H](N(C)C)[C@H]2O)[C@](C)(O)C[C@@H](C)CN(C)[C@H](C)[C@@H](O)[C@]1(C)O showed a score of 1.1.
Molecule CC(Cc1ccc(O)c(O)c1)(NN)C(=O)O (centres undefined) has a score of 1.18.

Assay: restoration of touch response, mutant HTT neurons – whole organism, C. elegans mechanosensory neurons, N-terminal huntingtin (AID 1599)
Conditions: C. elegans polyQ-huntingtin mechanosensory neurons, stronger effect = higher value
CC(C)(S)C(N)C(=O)O (centres undefined) gave a rescue above control of -1.67.
For CC[C@H]1OC(=O)[C@H](C)[C@@H](O[C@H]2C[C@@](C)(OC)[C@@H](O)[C@H](C)O2)[C@H](C)[C@@H](O[C@@H]2O[C@H](C)C[C@H](N(C)C)[C@H]2O)[C@](C)(O)C[C@@H](C)CN(C)[C@H](C)[C@@H](O)[C@]1(C)O, the rescue above control was 0.7.
CC(Cc1ccc(O)c(O)c1)(NN)C(=O)O (centres undefined) showed a rescue above control of -6.05.

Assay: blockers of cytochrome c efflux from mitochondria – biochemical, purified mitochondria (AID 1603);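 also: mouse liver mitochondria challenged with calcium chloride; signal normalized to the plate average as 100%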
Conditions: stronger effect = lower value
CC(C)(S)C(N)C(=O)O (centres undefined) showed a cytochrome c release ratio of 0.98.
In the case of CC[C@H]1OC(=O)[C@H](C)[C@@H](O[C@H]2C[C@@](C)(OC)[C@@H](O)[C@H](C)O2)[C@H](C)[C@@H](O[C@@H]2O[C@H](C)C[C@H](N(C)C)[C@H]2O)[C@](C)(O)C[C@@H](C)CN(C)[C@H](C)[C@@H](O)[C@]1(C)O, the cytochrome c release ratio is reported as 1.04.
For CC(Cc1ccc(O)c(O)c1)(NN)C(=O)O (centres undefined), the cytochrome c release ratio was 0.84.

Assay: polyglutamine aggregate formation blockers (AID 1604)
Conditions: polyglutamine-induced protein aggregation inhibition assay; stronger effect = higher value; concentration not given here
In the case of CC(C)(S)C(N)C(=O)O (centres undefined), the inhibition of aggregation is reported as 94.4%.
Work on CC[C@H]1OC(=O)[C@H](C)[C@@H](O[C@H]2C[C@@](C)(OC)[C@@H](O)[C@H](C)O2)[C@H](C)[C@@H](O[C@@H]2O[C@H](C)C[C@H](N(C)C)[C@H]2O)[C@](C)(O)C[C@@H](C)CN(C)[C@H](C)[C@@H](O)[C@]1(C)O yielded an inhibition of aggregation of 65.2%.
Work on CC(Cc1ccc(O)c(O)c1)(NN)C(=O)O (centres undefined) yielded an inhibition of aggregation of 15.6%.

Assay: glutamate transport activators, MN-1 cells, MN-1 cell line (AID 1612);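 also: 0% = mean of DMSO vehicle wells on each plate; positive means more glutamate uptake than control and negative means less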
Conditions: MN-1 motor neuron cells, stronger effect = higher value
CC(C)(S)C(N)C(=O)O (centres undefined) showed a glutamate uptake change of -17.3%.
Work on CC[C@H]1OC(=O)[C@H](C)[C@@H](O[C@H]2C[C@@](C)(OC)[C@@H](O)[C@H](C)O2)[C@H](C)[C@@H](O[C@@H]2O[C@H](C)C[C@H](N(C)C)[C@H]2O)[C@](C)(O)C[C@@H](C)CN(C)[C@H](C)[C@@H](O)[C@]1(C)O yielded a glutamate uptake change of 5.3%.
CC(Cc1ccc(O)c(O)c1)(NN)C(=O)O (centres undefined) showed a glutamate uptake change of 6.68%.

Assay: GFP-Q80 aggregate reduction, neuronal-like cells, cell-based, NGF-treated PC12, GFPQ80 (AID 1614);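 also: lower means fewer inclusions and 0 means no inclusions at all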
Conditions: PC12 NGF-treated GFP-polyQ80 inclusion reduction
In the case of CC(C)(S)C(N)C(=O)O (centres undefined), the inclusion score is reported as 2.
Molecule CC[C@H]1OC(=O)[C@H](C)[C@@H](O[C@H]2C[C@@](C)(OC)[C@@H](O)[C@H](C)O2)[C@H](C)[C@@H](O[C@@H]2O[C@H](C)C[C@H](N(C)C)[C@H]2O)[C@](C)(O)C[C@@H](C)CN(C)[C@H](C)[C@@H](O)[C@]1(C)O has an inclusion score of 3.
For CC(Cc1ccc(O)c(O)c1)(NN)C(=O)O (centres undefined), the inclusion score was 2.

Assay: 75Q-TubH aggregate inhibition, S. cerevisiae, yeast (AID 1616)
Conditions: S. cerevisiae 75Q-TubH polyglutamine aggregation suppression; stronger effect = higher value
CC(C)(S)C(N)C(=O)O (centres undefined) gave an aggregation suppression score of 1.65.
Molecule CC[C@H]1OC(=O)[C@H](C)[C@@H](O[C@H]2C[C@@](C)(OC)[C@@H](O)[C@H](C)O2)[C@H](C)[C@@H](O[C@@H]2O[C@H](C)C[C@H](N(C)C)[C@H]2O)[C@](C)(O)C[C@@H](C)CN(C)[C@H](C)[C@@H](O)[C@]1(C)O has an aggregation suppression score of 0.581.
CC(Cc1ccc(O)c(O)c1)(NN)C(=O)O (centres undefined) gave an aggregation suppression score of 1.15.

Assay: compounds altering circadian rhythm period length – cell-based, LOPAC library, luminescence reporter (AID 2774);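 also: values are relative to mean of DMSO wells on each plate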
Conditions: circadian reporter cells, at 7 µM, actives lie on both sides
For CC(C)C[C@H](NC(=O)[C@@H](O)[C@H](N)Cc1ccccc1)C(=O)O, the period change was 0.15 h (inactive).
For CN(C)CCCC1(c2ccc(F)cc2)OCc2cc(C#N)ccc21 (centres undefined), the period change was -0.06 h (inactive).
In the case of CC(C)NCC(O)c1ccc(NS(C)(=O)=O)cc1 (centres undefined), the period change is reported as -0.07 h (inactive).
With O=C(c1ccc(OCCN2CCCCC2)cc1)c1c(-c2ccc(O)cc2)sc2cc(O)ccc12 the period change was 0.135 h (inactive).
For NCC(O)c1ccc(O)c(O)c1 (centres undefined), the period change was 0.075 h (inactive).
For Cc1cnc(C(=O)NCCc2ccc(S(=O)(=O)NC(=O)NC3CCCCC3)cc2)cn1, the period change was 0.035 h (inactive).
In the case of CCN(CC)CC#CCOC(=O)C(O)(c1ccccc1)C1CCCCC1 (centres undefined), the period change is reported as -0.025 h (inactive).
In the case of COc1nc(C)nc(Cl)c1NC1=NCCN1, the period change is reported as -0.08 h (inactive).

Assay: compounds altering viability of human ES cells (AID 493140);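 also: cells exposed to compounds for four days before counting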
Conditions: human embryonic stem cell survival screen; stronger effect = higher value
For CCOC(=O)c1ccc(OC(=O)CCCCCN=C(N)N)cc1, the survival was 18.2 (inactive).
In the case of Cc1c(C(=O)NN2CCCCC2)nn(-c2ccc(Cl)cc2Cl)c1-c1ccc(I)cc1, the survival is reported as 93 (inactive).
In the case of CC(C)NCC(O)c1ccc(NS(C)(=O)=O)cc1 (centres undefined), the survival is reported as 2.17 (inactive).
In the case of O=C(c1ccc(OCCN2CCCCC2)cc1)c1c(-c2ccc(O)cc2)sc2cc(O)ccc12, the survival is reported as 4.58 (inactive).
In the case of Cc1cnc(C(=O)NCCc2ccc(S(=O)(=O)NC(=O)NC3CCCCC3)cc2)cn1, the survival is reported as 31.5 (inactive).
In the case of CCN(CC)CC#CCOC(=O)C(O)(c1ccccc1)C1CCCCC1 (centres undefined), the survival is reported as 12.5 (inactive).
With COc1nc(C)nc(Cl)c1NC1=NCCN1 the survival was 21 (inactive).

Reference: PubChem BioAssay
